# Reference: PubChem BioAssay (Tox21)
# Results filed as inconclusive are left out. Activity calls are given as the source filed them. The call rests on the fitted dose curve; in most records, active means well fitted cell-killing curve with a large enough effect in the repeat runs; inconclusive means weak or mixed curves, or effect the other way; inactive means no such curve, though single readings can be large or run the other way.
# Assay: qHTS assay to identify small molecule agonists of the estrogen receptor alpha (ER-alpha) signaling pathway in the presence of an antagonist - cell viability counter screen (AID 1259386);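 further: cells exposed to compounds for 22 h at 37 °C before the viability read; nearly all actives have a fitted effect of over 30% in size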
# Details: VM7Luc4E2 viability, CellTiter-Fluor fluorescence, 22 h; series mostly up to 92.4 µM; activity change, negative = cytotoxicity: at the top concentration
# Source text: National Center for Advancing Translational Sciences [NCATS]
# NIH Chemical Genomics Center [NCGC]
# U.S. Environmental Protection Agency [EPA]
# National Institutes of Environmental Health Sciences [NIEHS]
# National Toxicology Program [NTP]
# U.S. Food and Drug Administration [FDA]
# Estrogen receptor (ER), a member of nuclear hormone receptor plays an important role in development, metabolic homeostasis and reproduction. Two subtypes of ER, ER-alpha and ER-beta, have similar expression patterns with some uniqueness in both types. Endocrine disrupting chemicals (EDCs) and their interactions with steroid hormone receptors like ER causes disruption of normal endocrine function. Therefore, it is important to understand the effect of environmental chemicals in ER signaling pathway. For identifying ER agonists, VM7Luc4E2 cell line has been used in the current assay.
# VM7Luc4E2 cell line (provided by Denison MS, University of California) endogenously expresses full-length ER-alpha and is stably transfected with a plasmid containing four estrogen responsive elements (ERE) upstream of a luciferase reporter gene. This current screening for measuring luciferase reporter gene activity using VM7Luc4E2 cells against Tox21 10K library collection is a confirmation study on agonist mode screening in presence of ER-antagonist (ICI-182,780) at 10.0nM final concentration. The cytotoxicity of the compounds was tested in parallel by measuring the cell viability using CellTiter-Fluor assay system (Promega, Madison, WI) in the same wells.
# Tox21 Assay Protocol Summary:
# VM7Luc4E2 cells were cultured in phenol red free assay medium containing 10% charcoal stripped FBS for 5 days prior to the assay. The cells were dispensed at 4,000 cells in 4uL of assay medium per well into white wall/solid-bottom 1536-well plates (Corning Life Sciences, Corning, NY) using a Multidrop Combi (Thermo Fisher Scientific Inc., Waltham, MA) dispenser. After the assay plates were incubated at 37C and 5% CO2 for 24hr, 1uL of 10.0nM (final concentration) ICI-182,780 or assay buffer was added using two separate tips of Flying Reagent Dispenser (FRD, Aurora Discovery, San Diego, CA). Then 23nL of compounds dissolved in DMSO at 15 concentrations and positive controls or DMSO only was transferred to the assay plates by a Pintool station (Wako, San Diego, CA). The assay plates were incubated at 37C and 5% CO2 for 22hr. After 21hr incubation at 37C, 1uL/well CellTiter-Fluor reagent (Promega Corporation, Madison, WI) was added to each well using FRD and after 1hr incubation at 37C and 5% CO2, the fluorescence signal was measured on ViewLux plate reader (PerkinElmer, Shelton, CT).
# On the % scale 0 is the no-effect control and ±100 the full control effect.
row,Compound,"activity change, negative = cytotoxicity"
1,CCN(CC)CC(=O)Nc1c(C)cccc1C,-4.78% [at 42.5 µM] (inactive)
2,O=C(O)c1ccc(Cl)cc1Cl,0.243% (inactive)
3,O=Cc1ccc(Cl)c(Cl)c1,-3.49% (inactive)
4,O=C(NCC(O)CO)c1c(I)c(C(=O)NCC(O)CO)c(I)c(N(CCO)C(=O)CO)c1I (stereo not given),0.999% [at 42.5 µM] (inactive)
5,C=C(C)C(=O)OCc1ccccc1,-0.0526% (inactive)
6,NCCN1CCOCC1,-1.04% (inactive)
7,CN=C(NC#N)Nc1ccc(C2=NNC(=O)CC2C)cc1 (stereo not given),-9.67% [at 42.5 µM] (inactive)
8,Nc1cccc(O)c1,-2.1% (inactive)
9,COc1cc2c(cc1OC)C(=O)CC2,1.89% [at 42.5 µM] (inactive)
10,O=C1CC(c2ccc(Cl)cc2)CC(=O)N1,0.41% [at 42.5 µM] (inactive)
11,CCCCCCCCCCl,2.83% (inactive)
12,CC1(C)S[C@@H]2[C@H](N=CN3CCCCCC3)C(=O)N2[C@H]1C(=O)O,-1.13% [at 42.5 µM] (inactive)
13,COC(=O)CCCCCCCC(=O)OC,-0.775% (inactive)
14,CC(S)C(=O)NCC(=O)O (stereo not given),0.922% [at 42.5 µM] (inactive)
15,CCCCCCOc1ccccc1C(N)=O,-11.8% [at 42.5 µM] (inactive)
16,CNS(=O)(=O)CCc1ccc2[nH]cc(C3CCN(C)CC3)c2c1,1.03% [at 42.5 µM] (inactive)
17,CN(C)c1ccc(C=O)cc1,1.31% (inactive)
18,Cc1cc(C(C)(C)C)c(O)c(C)c1CC1=NCCN1,-1.96% [at 42.5 µM] (inactive)
19,CCCCCCCCC1CCC(=O)O1 (stereo not given),1.64% (inactive)
20,C=C1CC/C=C(\C)CC[C@@H]2[C@@H]1CC2(C)C,8.92% (inactive)

row,Compound,"activity change, negative = cytotoxicity"
1,NCCS,0.693% [at 42.5 µM] (inactive)
2,CC(C)OC(=O)CCCCC(=O)OC(C)C,0.188% (inactive)
3,C=C(C)C(=O)OCC(C)(C)COC(=O)C(=C)C,1.32% (inactive)
4,CC(=C(CCOC(=O)C(C)C)SSC(CCOC(=O)C(C)C)=C(C)N(C=O)Cc1cnc(C)nc1N)N(C=O)Cc1cnc(C)nc1N,3.75% [at 42.5 µM] (inactive)
5,O=C(O)c1cc(Br)c(O)c(Br)c1,-2.08% (inactive)
6,COC(=O)c1ccccc1C(=O)c1ccc(OCCN2CCCCC2)cc1,-7.2% [at 42.5 µM] (inactive)
7,CC(CO)c1ccccc1 (stereo not given),1.45% (inactive)
8,O=C(CS(=O)Cc1ccco1)NC/C=C\COc1cc(CN2CCCCC2)ccn1 (stereo not given),2.86% [at 42.5 µM] (inactive)
9,O=S(=O)(O)CCN1CCN(CCO)CC1,1.66% (inactive)
10,CCNC(=O)C1CC(C)CCC1C(C)C (stereo not given),1.54% (inactive)
11,CC(=O)c1sc(C)nc1C,0.0515% (inactive)
12,CC(C)(C)c1n[nH]c(=S)n(N)c1=O,1.7% (inactive)
13,CC[C@H](C)C(=O)O[C@H]1C[C@H](O)C=C2C=C[C@H](C)[C@H](CC[C@@H](O)C[C@@H](O)CC(=O)O)[C@H]21,6.93% (inactive)
14,CC(C)(C)c1cc(CCC(=O)NN)cc(C(C)(C)C)c1O,-0.237% (inactive)
15,CC(C)CC(C)CC(C)CC(C)COC(=O)c1ccccc1C(=O)OCC(C)CC(C)CC(C)CC(C)C (stereo not given),-0.12% (inactive)
16,CC(=O)N[C@@H](CCC(=O)O)C(=O)O,1.07% [at 42.5 µM] (inactive)
17,Nc1ncnc(Nc2ccccc2)n1,1.6% [at 42.5 µM] (inactive)
18,COc1ccc(S(=O)(=O)N2c3ccc(Cl)cc3[C@@](O)(c3ccccc3Cl)[C@H]2C(=O)N2CCC[C@@H]2C(N)=O)cc1OC,0.298% [at 42.5 µM] (inactive)
19,CC(CC=O)CCCC(C)(C)O (stereo not given),5.72% (inactive)
20,BrCc1cccc(Oc2ccccc2)c1,2.01% (inactive)
